Bioassay records: PubChem BioAssay, National Center for Advancing Translational Sciences (NCATS)
NPC1 promoter act: activates the NPC1 promoter; Huh7 NPC1 promoter luciferase reporter, 24 h; Potency, µM (series often up to 9.22 µM), usual class: activators; 2.4% of 320,000 active; note: nearly all actives have a fitted effect of over 60% in size
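Huh7 cells stably carrying NPC1 promoter–luciferase, plated in Opti-MEM with 10% FBS for 2 h, were exposed to compound in DMSO for 24 h at 37 °C; luciferase reagent was added for 10 min and luminescence read.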
SMN2 splice up: enhancers of SMN2 splice variant expression. Potency, µM (series often up to 46.1 µM), hits mostly activators. 2.8% of 210,000 active. HEK293 SMN2-luciferase splicing reporter, luminescence, 30-36 h. AID 1458; note: nearly all actives have a fitted effect of over 55% in size
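HEK293 cells carry an SMN2 minigene-luciferase reporter in which exon 7 inclusion puts luciferase in frame. Cells were seeded at 2000 cells/well, attached for 10-12 hours, then exposed to compounds for 30-36 hours at 37C before ONE-Glo luminescence.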
FLuc counter: firefly luciferase modulation, counter-screen for miR-21 project; Potency, µM (highest dose often 57.5 µM), actives largely listed as inhibitors; P08659; 6.9% of 360,000 active; purified FLuc, Km substrates, luminescence inhibition; note: nearly all actives have a fitted effect of over 55% in size
Target sequence (P08659 whole entry, looked up): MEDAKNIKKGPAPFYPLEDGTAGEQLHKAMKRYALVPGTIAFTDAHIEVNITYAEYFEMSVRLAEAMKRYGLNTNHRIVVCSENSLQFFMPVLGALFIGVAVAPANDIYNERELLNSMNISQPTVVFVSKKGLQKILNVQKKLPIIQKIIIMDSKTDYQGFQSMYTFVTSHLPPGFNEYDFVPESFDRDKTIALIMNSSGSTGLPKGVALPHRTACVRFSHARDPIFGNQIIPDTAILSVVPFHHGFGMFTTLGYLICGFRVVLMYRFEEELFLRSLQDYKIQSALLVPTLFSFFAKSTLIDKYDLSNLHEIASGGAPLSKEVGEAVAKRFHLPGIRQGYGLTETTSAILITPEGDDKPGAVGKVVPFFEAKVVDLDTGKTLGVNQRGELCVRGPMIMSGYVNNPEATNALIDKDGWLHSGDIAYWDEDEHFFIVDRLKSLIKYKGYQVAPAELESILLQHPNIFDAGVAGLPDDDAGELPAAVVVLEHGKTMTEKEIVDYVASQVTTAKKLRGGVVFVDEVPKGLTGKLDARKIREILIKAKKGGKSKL
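Purified P. pyralis luciferase, 10 nM final, with Km-level 10 uM D-luciferin and 10 uM ATP in 50 mM Tris acetate pH 7.5, 10 mM Mg acetate, 0.01% Tween-20, 0.05% BSA; 6-point qHTS titration about 60 µM downward; luminescence read.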
ELG1 genotox: genotoxicity induction in ELG1-luciferase HEK293T cells. 1.3% of 330,000 active. HEK293T ELG1-luciferase reporter, luminescence, 16 h. AID 504466. Potency, µM (series often up to 46 µM), actives largely listed as activators; note: nearly all actives have a fitted effect of over 60% in size
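Luminescence read-out: rising ELG1-luciferase signal, reflecting elevated ELG1 protein under genetic stress, flags genotoxic compounds. Cells were treated for 16 hr at 37 °C before ONE-Glo detection.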
Rab9 prom act: activates the Rab9 promoter. Potency, µM (highest dose often 9.22 µM), most hits filed as activators. Huh7 Rab9 promoter-luciferase reporter, luminescence, 24 h. 2.8% of 320,000 active. AID 485297; note: nearly all actives have a fitted effect of over 60% in size
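Quantitative HTS format; Huh7 Rab9-luciferase reporter cells (1500/well) receive compound 2 h post-plating, incubate 24 h at 37 °C, then get luciferase reagent for 10 min before luminescence reading.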
Each line names hits and unclear results; the compound was inactive in the other large screens. Shown are actives, neighbours in structure and some others; about 7.5% of the full set was active somewhere. Calls come from the whole dose curve; as a rule, active = well fitted curve in the direction sought with a large enough effect; inconclusive = small, poorly fitted or top-dose-only effect, or another doubt; inactive = no such curve, though single readings can be large; an effect the other way counts as inactive or inconclusive.

CCCC(=O)Nc1cccc(NC(=O)c2ccc3c(c2)OCCO3)c1	SMN2 splice up 12.6µM, FLuc counter 9.53µM, ELG1 genotox inconclusive
CSc1ccccc1NC(=O)c1cc(C(C)C)on1	NPC1 promoter act inconclusive, FLuc counter 21µM, ELG1 genotox 12µM, Rab9 prom act inconclusive
COc1ccc(-c2nc(-c3cccnc3)no2)cc1	NPC1 promoter act 0.63µM, FLuc counter 2.4µM, ELG1 genotox inconclusive, Rab9 prom act 0.45µM (no result: SMN2 splice up)
CC(NC(=O)c1ccc(C(C)(C)C)cc1)C(=O)O (stereo not given)	SMN2 splice up inconclusive, FLuc counter inconclusive
CN(C)CCCN1c2ccccc2C(C)(C)c2ccccc21	none (no result: NPC1 promoter act, FLuc counter, ELG1 genotox, Rab9 prom act)
CN(C)C(=O)c1ccc2c(c1)N(CC(=O)NCc1ccc(F)cc1)C(=O)C1CCCCN21 (stereo not given)	none (no result: NPC1 promoter act, SMN2 splice up, ELG1 genotox, Rab9 prom act)
COc1ccc(-c2nc(-c3ccncc3)no2)cc1	NPC1 promoter act 0.5µM, FLuc counter 2.1µM, ELG1 genotox inconclusive, Rab9 prom act 0.56µM (no result: SMN2 splice up)
COc1ccc(CNc2nc3ccccc3s2)cc1OC	NPC1 promoter act inconclusive, FLuc counter 23.9µM, ELG1 genotox inconclusive, Rab9 prom act inconclusive (no result: SMN2 splice up)
CC1(OC(=O)c2ccco2)C(=O)C2=COC(C3CC3)=CC2=C(Br)C1=O (stereo not given)	none (no result: NPC1 promoter act, FLuc counter, ELG1 genotox, Rab9 prom act)
CCC(CC)C(=O)Nc1ccc(OCc2cc(=O)n3c4c(sc3n2)CCCC4)cc1	none (no result: NPC1 promoter act, ELG1 genotox, Rab9 prom act)
Cc1ccc2nc(NC(=O)CN3C(=O)NC4(CCCCC4)C3=O)sc2c1	FLuc counter 5.36µM (no result: SMN2 splice up)
CCOC(=O)c1c(C)nc(C)c(C(=O)OCC)c1-c1ccccc1	NPC1 promoter act 4µM, SMN2 splice up 16µM, FLuc counter 6µM, Rab9 prom act 2.2µM
Cn1cccc1C(=O)C(=O)Nc1ccccc1	NPC1 promoter act 0.56µM, SMN2 splice up 13µM, FLuc counter 5.4µM, ELG1 genotox inconclusive, Rab9 prom act 0.63µM
O=C(O)CCC(=O)Nc1cccc(-c2csc(-c3ccccc3)n2)c1	FLuc counter 7.6µM
COc1cccc(-c2cc3onc(-c4ccccc4)c3c(=O)n2C)c1	NPC1 promoter act 0.71µM, FLuc counter 0.85µM, ELG1 genotox inconclusive, Rab9 prom act 0.4µM (no result: SMN2 splice up)
O=C(O)/C=C\c1ccc(Cn2ccnc2)cc1	none (no result: NPC1 promoter act, FLuc counter, ELG1 genotox, Rab9 prom act)
CCc1ccc(NS(=O)(=O)c2ccc3[nH]cc(C(=O)N4CCc5ccccc54)c(=O)c3c2)cc1	SMN2 splice up inconclusive, FLuc counter 21µM, ELG1 genotox inconclusive
CN(/N=C/c1cccnc1)c1cnn(-c2ccc(F)c(Cl)c2)c(=O)c1Cl	none (no result: SMN2 splice up)
Cc1ccc(CNc2ccc3c(c2)ncn3C)cc1	NPC1 promoter act 3.2µM, SMN2 splice up 18µM, FLuc counter 12µM, ELG1 genotox 8.2µM, Rab9 prom act 2µM
CCCN(CCC)CCNC(=O)C1CCN(c2nc3ccc(CC)cc3s2)CC1	FLuc counter 21µM (no result: NPC1 promoter act, ELG1 genotox, Rab9 prom act)
Cn1ccnc1SCC(=O)c1ccc2ccccc2c1	NPC1 promoter act 2.2µM, SMN2 splice up inconclusive, FLuc counter 8.5µM, ELG1 genotox inconclusive, Rab9 prom act 1µM
C=CCNC(=O)c1onc(CSc2ccc(Cl)cc2)c1C(=O)NCC=C	none (no result: SMN2 splice up)
O=C(O)c1ccccc1NC(=S)NC(=O)c1cccc2ccccc12	none
O=[N+]([O-])c1ccc2oc(C3CCCCC3)nc2c1	FLuc counter 17µM, ELG1 genotox inconclusive, Rab9 prom act inconclusive (no result: SMN2 splice up)
Cc1[nH]c2ccccc2c1/C=C(\C#N)C(=O)NC1CC1	NPC1 promoter act inconclusive, FLuc counter 16.9µM, ELG1 genotox inconclusive, Rab9 prom act inconclusive (no result: SMN2 splice up)
COc1ccc(NC(=O)O/N=C/c2ccc(Br)cc2)cc1	FLuc counter 26.9µM (no result: SMN2 splice up)
Cc1cccc(CCNC(=O)c2cccc(N3CCCC3=O)c2)c1	NPC1 promoter act 1.41µM, FLuc counter 10.7µM, ELG1 genotox inconclusive, Rab9 prom act 2.51µM (no result: SMN2 splice up)
O=C(COc1ccc(Cl)cc1Cl)NNC(=S)Nc1ccc(F)cc1	FLuc counter 16.9µM (no result: SMN2 splice up)
CCCCC/C=C\C\C=C/C=C/C=C/[C@@H](SC[C@H](N)C(=O)O)[C@@H](O)CCCC(=O)O	none (no result: NPC1 promoter act, FLuc counter, ELG1 genotox, Rab9 prom act)
CCc1nnc(NC(=O)c2ncc(Cl)c(Cl)c2Cl)s1	none (no result: SMN2 splice up)
CCC(=O)/C=C/C1C(C)=CCCC1(C)C (stereo not given)	none (no result: NPC1 promoter act, FLuc counter, ELG1 genotox, Rab9 prom act)
Cc1ccc(C(=O)NCCN2CCOCC2)cc1	none
COc1ccc(-n2nc(C(=O)NCC(=O)N3CCN(c4ccccc4OC)CC3)c3ccccc3c2=O)cc1OC	FLuc counter 3.8µM (no result: SMN2 splice up)
Cc1ccc2cccc(OCC(=O)Nc3ccc4c(c3)OCO4)c2n1	none
COc1ccc(N2CC(O)=C(c3nc4ccccc4s3)C2=N)cc1	ELG1 genotox inconclusive
COc1ccc(-c2ccc(NCCN3CCOCC3)nn2)cc1OC	none (no result: SMN2 splice up)
CCOc1ccc(OCc2ccc(C(=O)NN)o2)cc1	NPC1 promoter act 0.4µM, FLuc counter inconclusive, ELG1 genotox inconclusive, Rab9 prom act inconclusive (no result: SMN2 splice up)
CCC(=NCc1ccco1)c1c(C(F)(F)F)[nH]n(-c2nc3ccccc3s2)c1=O	NPC1 promoter act inconclusive, FLuc counter 7.6µM, ELG1 genotox 9.2µM, Rab9 prom act inconclusive
C#CCN(C(=O)c1cc(COc2cccc(C(F)(F)F)c2)on1)C1CCCCC1	none (no result: SMN2 splice up)
O=C(NCCc1ccccc1)c1ccc2c(c1)N(Cc1ccc(Cl)cc1)C(=O)CS2	none (no result: NPC1 promoter act, ELG1 genotox, Rab9 prom act)
CCOC(=O)N1CCC(N2Cc3cccc(C(=O)Nc4ccc(OC)c(OC)c4)c3C2=O)CC1	FLuc counter 15µM
CCOC(=O)N1CCN(C(=S)NC(=O)/C=C/c2ccc(C)cc2)CC1	FLuc counter 13µM (no result: SMN2 splice up)
Cc1ccc(-c2nc(C#N)c(NCC3CCCO3)o2)cc1 (stereo not given)	NPC1 promoter act inconclusive, SMN2 splice up 13µM, FLuc counter 21µM, ELG1 genotox inconclusive, Rab9 prom act inconclusive
CCOC(=O)N1CCc2c(sc3c2c(=O)n(CCc2ccccc2)c(=O)n3Cc2cc(C)ccc2C)C1	none (no result: NPC1 promoter act, ELG1 genotox, Rab9 prom act)
CC1CCC(NC(=O)Cn2ncc3ccccc32)CC1 (stereo not given)	NPC1 promoter act inconclusive, SMN2 splice up inconclusive, FLuc counter inconclusive, ELG1 genotox 10.3µM, Rab9 prom act inconclusive
Cc1onc(-c2ccccc2)c1C(=O)Nc1nc(-c2cc(F)ccc2F)cs1	FLuc counter inconclusive, ELG1 genotox inconclusive
N=c1oc2ccc3ccccc3c2cc1C(N)=S	none (no result: SMN2 splice up)
CCN(C(=O)COC(=O)/C(C#N)=C/c1ccc(N(C)C)cc1)C1CCS(=O)(=O)C1 (stereo not given)	none (no result: NPC1 promoter act, SMN2 splice up, FLuc counter, Rab9 prom act)
CCCCOc1ccc(CSc2nncn2N)cc1	NPC1 promoter act inconclusive, FLuc counter inconclusive, ELG1 genotox inconclusive, Rab9 prom act inconclusive
O=C(Nc1cccc(S(=O)(=O)Nc2ccccc2F)c1)c1ccc2ccccc2n1	FLuc counter 19µM
CC1CCN(CCCNC(=O)COc2cc(=O)n(C)c3ccccc23)CC1	none
Cc1ccc(C(=O)/C=C/c2cc(C#N)n(C)c2C)cc1	FLuc counter 8.5µM (no result: SMN2 splice up)
